# Activity calls are given as the source filed them. The calls were made as follows: active = hit-call score of the fitted dose curve at least 0.9, where 1 is the maximum; inactive = score below 0.9.
# Read-out: Cytochrome P450 (CYP1A1), CYP1A1 (gene 1543)
# Assay: LTEA_HepaRG_CYP1A1: Life Technologies and Expression Analysis (LTEA) Assay for Cytochrome P450 (CYP1A1) using HepaRG (AID 2283454)
# Conditions: mRNA level, 48 h; actives raise or lower the signal
# Method in brief: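 HepaRG, 48 h post-plating switched to serum-free induction medium; 8-pt conc-response (top 100 uM, half-log, 0.5% DMSO), duplicates, 48 h. Lysis in RLT, TaqMan qRT-PCR for CYP1A1; gain or loss vs DMSO.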
SMILES,AC50,outcome
CC(c1ccc(O)cc1)(c1ccc(O)cc1)c1ccc(O)cc1,15.8 µM (active),
C=CC(N)=O,,inactive
Cc1cc2c3c(c1)C(c1ccccc1)=N[C@@H](NC(=O)c1ccncc1)C(=O)N3CC2,24.4 µM (active),
CN(C)CCO,,inactive
Nn1cnnc1,50 µM (active),
Cc1cc(-c2ccc(N)c(C)c2)ccc1N,20.3 µM (active),
O=C(NC(=O)c1c(F)cccc1F)Nc1cc(Cl)c(OC(F)(F)C(F)F)c(Cl)c1,3.34 µM (active),
CN(C)c1nc(=O)n(C2CCCCC2)c(=O)n1C,50 µM (active),
O=C(O)C(F)(F)C(F)(F)C(F)(F)C(F)(F)C(F)(F)C(F)(F)C(F)(F)C(F)(F)C(F)(F)F,,inactive
c1cc2ccc3cccc4ccc(c1)c2c34,24.3 µM (active),
C=CC(=O)NCNC(=O)C=C,25 µM (active),
Clc1ccc(C(Cl)(Cl)Cl)cc1,,inactive
O=C(NC(=O)c1cc(F)c(F)cc1Cl)Nc1cc(F)ccc1N1CCC(C(=O)O)CC1,25 µM (active),

# Read-out: CFLAR gene, CFLAR (gene 8837)
# Assay: LTEA_HepaRG_CFLAR: Life Technologies and Expression Analysis (LTEA) Assay for CFLAR gene using HepaRG (AID 2283455)
# Conditions: mRNA level, 48 h; actives raise or lower the signal
# Method in brief: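 HepaRG, 48 h exposure, 8-pt conc-response (100 uM top, half-log), 0.5% DMSO vehicle, duplicates. CFLAR expression by qRT-PCR; ACTB/GAPDH/POLR2A normalization; gain or loss fit vs DMSO baseline.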
SMILES,outcome,AC50
CC1=C2C[C@H]3[C@@H](CC=C4C[C@@H](O)CC[C@@]43C)[C@@H]2CC[C@]12O[C@@H]1C[C@H](C)CN[C@H]1[C@H]2C,inactive,
CC#Cc1cc(C)nc(Nc2ccccc2)n1,inactive,
CCC(C)(c1ccc(O)cc1)c1ccc(O)cc1,,71.4 µM (active)
Cc1ccccc1CO[C@@H]1C[C@@]2(C(C)C)CC[C@]1(C)O2,inactive,
CCC(=O)O[C@H]1CC[C@H]2[C@@H]3CCC4=CC(=O)CC[C@]4(C)[C@H]3CC[C@]12C,inactive,
Oc1ccc(Cl)cc1Cl,inactive,
CCCCCCCCCc1ccc(O)cc1,inactive,
ClC(Cl)=C(c1ccc(Cl)cc1)c1ccc(Cl)cc1,inactive,
O=S(=O)(O)C(F)(F)C(F)(F)C(F)(F)C(F)(F)C(F)(F)C(F)(F)F,inactive,
Cc1cc(O)ccc1Cl,inactive,
O=C(O)C(F)(F)C(F)(F)C(F)(F)C(F)(F)C(F)(F)C(F)(F)C(F)(F)C(F)(F)F,inactive,
COS(=O)(=O)OC,inactive,
N#Cc1ccc(N(CC(N)=O)CC(F)(F)F)cc1C(F)(F)F,inactive,
CCC(C)(CC)c1cc(NC(=O)c2c(OC)cccc2OC)on1,inactive,
O=C(N[C@H]1CN2CCC1CC2)c1cc2ccoc2cn1,inactive,
C1CC2OC2CC1C1CO1 (configuration not stated),inactive,

SMILES,outcome,AC50
O=S(=O)(O)C(F)(F)C(F)(F)C(F)(F)C(F)(F)F,inactive,
O=NN(c1ccccc1)c1ccccc1,inactive,
NS(=O)(=O)C(F)(F)C(F)(F)C(F)(F)C(F)(F)C(F)(F)C(F)(F)C(F)(F)C(F)(F)F,,7.67 µM (active)
CC(c1ccc(O)cc1)(c1ccc(O)cc1)c1ccc(O)cc1,,64.5 µM (active)
C=CC(N)=O,inactive,
Cc1cc2c3c(c1)C(c1ccccc1)=N[C@@H](NC(=O)c1ccncc1)C(=O)N3CC2,inactive,
CN(C)CCO,inactive,
Nn1cnnc1,inactive,
Cc1cc(-c2ccc(N)c(C)c2)ccc1N,inactive,
O=C(NC(=O)c1c(F)cccc1F)Nc1cc(Cl)c(OC(F)(F)C(F)F)c(Cl)c1,inactive,
CN(C)c1nc(=O)n(C2CCCCC2)c(=O)n1C,inactive,
O=C(O)C(F)(F)C(F)(F)C(F)(F)C(F)(F)C(F)(F)C(F)(F)C(F)(F)C(F)(F)C(F)(F)F,,89.5 µM (active)
c1cc2ccc3cccc4ccc(c1)c2c34,inactive,
C=CC(=O)NCNC(=O)C=C,inactive,
Clc1ccc(C(Cl)(Cl)Cl)cc1,inactive,
O=C(NC(=O)c1cc(F)c(F)cc1Cl)Nc1cc(F)ccc1N1CCC(C(=O)O)CC1,inactive,

# Read-out: Forkhead box O1 (FOXO1), FOXO1 (gene 2308)
# Assay: LTEA_HepaRG_FOXO1: Life Technologies and Expression Analysis (LTEA) Assay for Forkhead box O1 (FOXO1) using HepaRG (AID 2283456)
# Conditions: mRNA level, 48 h; actives raise or lower the signal
# Method in brief: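 Readout is FOXO1 transcript level by multiplexed qRT-PCR against three housekeeping genes, curve-fitted in both directions relative to 0.5% DMSO vehicle. Human HepaRG cultures received chemicals for 48 h, up to 100 uM in half-log steps.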
SMILES,outcome,AC50
CC1=C2C[C@H]3[C@@H](CC=C4C[C@@H](O)CC[C@@]43C)[C@@H]2CC[C@]12O[C@@H]1C[C@H](C)CN[C@H]1[C@H]2C,inactive,
CC#Cc1cc(C)nc(Nc2ccccc2)n1,inactive,
CCC(C)(c1ccc(O)cc1)c1ccc(O)cc1,inactive,
Cc1ccccc1CO[C@@H]1C[C@@]2(C(C)C)CC[C@]1(C)O2,inactive,
CCC(=O)O[C@H]1CC[C@H]2[C@@H]3CCC4=CC(=O)CC[C@]4(C)[C@H]3CC[C@]12C,inactive,
Oc1ccc(Cl)cc1Cl,inactive,
CCCCCCCCCc1ccc(O)cc1,inactive,
ClC(Cl)=C(c1ccc(Cl)cc1)c1ccc(Cl)cc1,inactive,
O=S(=O)(O)C(F)(F)C(F)(F)C(F)(F)C(F)(F)C(F)(F)C(F)(F)F,inactive,
Cc1cc(O)ccc1Cl,inactive,
O=C(O)C(F)(F)C(F)(F)C(F)(F)C(F)(F)C(F)(F)C(F)(F)C(F)(F)C(F)(F)F,inactive,
COS(=O)(=O)OC,inactive,
N#Cc1ccc(N(CC(N)=O)CC(F)(F)F)cc1C(F)(F)F,inactive,
CCC(C)(CC)c1cc(NC(=O)c2c(OC)cccc2OC)on1,inactive,
O=C(N[C@H]1CN2CCC1CC2)c1cc2ccoc2cn1,inactive,
C1CC2OC2CC1C1CO1 (configuration not stated),inactive,

SMILES,outcome,AC50
O=S(=O)(O)C(F)(F)C(F)(F)C(F)(F)C(F)(F)F,inactive,
O=NN(c1ccccc1)c1ccccc1,inactive,
NS(=O)(=O)C(F)(F)C(F)(F)C(F)(F)C(F)(F)C(F)(F)C(F)(F)C(F)(F)C(F)(F)F,,24.9 µM (active)
CC(c1ccc(O)cc1)(c1ccc(O)cc1)c1ccc(O)cc1,,73.5 µM (active)
C=CC(N)=O,inactive,
Cc1cc2c3c(c1)C(c1ccccc1)=N[C@@H](NC(=O)c1ccncc1)C(=O)N3CC2,inactive,
CN(C)CCO,inactive,
Nn1cnnc1,inactive,
Cc1cc(-c2ccc(N)c(C)c2)ccc1N,inactive,
O=C(NC(=O)c1c(F)cccc1F)Nc1cc(Cl)c(OC(F)(F)C(F)F)c(Cl)c1,inactive,
CN(C)c1nc(=O)n(C2CCCCC2)c(=O)n1C,inactive,
O=C(O)C(F)(F)C(F)(F)C(F)(F)C(F)(F)C(F)(F)C(F)(F)C(F)(F)C(F)(F)C(F)(F)F,,81.6 µM (active)
c1cc2ccc3cccc4ccc(c1)c2c34,inactive,
C=CC(=O)NCNC(=O)C=C,inactive,
Clc1ccc(C(Cl)(Cl)Cl)cc1,inactive,
O=C(NC(=O)c1cc(F)c(F)cc1Cl)Nc1cc(F)ccc1N1CCC(C(=O)O)CC1,inactive,
